According to ChEMBL document CHEMBL3988442, “University of Dundee, Small-Polar-MMV Screening Library” (2021):

Test system: Trypanosoma cruzi
Test: Trypanosoma cruzi phosphomannomutase and mannose-1-phosphate guanylyltransferase assay
Type: functional
Parameters: scale not given: direction of the effect not stated beside the values
Settings: 10 µM

| Compound | Percent Effect |
| --- | --- |
| COCCN1CC[C@@H]2O[C@@H](COCC(=O)N3CCCC3)CC[C@@H]21 | 7.94% |
| O=C(c1ccc[nH]1)N1CCCC(c2cc(C(F)(F)F)[nH]n2)C1 (centres undefined) | -4.39% |
| O=C(c1coc(COc2cccc(F)c2)n1)N1CC[C@H](O)[C@@H](O)C1 | 1.93% |
| Cc1nnc2n1CCN(CCOc1ccccc1)C2 | -0.308% |
| c1ccc(OCCN2CCCC(c3noc(C4CC4)n3)C2)cc1 (centres undefined) | -3.02% |
| Cn1ccc(CN2CCC(OCCc3ccccc3)CC2)cc1=O | -4.87% |
| COC1COC2(CCN(Cc3ccccc3Cl)CC2)C1 (centres undefined) | -0.982% |
| COc1cccc(S(=O)(=O)N2CCn3cnc(COCC4CC4)c3C2)c1 | 0.386% |
| Cc1ncsc1C(=O)N(C)CCc1ccncc1 | -0.564% |
| Cc1cc(C)n(C2CCCN(C(=O)Cc3csc(C)n3)C2)n1 (centres undefined) | 6.7% |
| O=C(NCCNc1cnccn1)N1CCN(Cc2cccnc2)CC1 | 3.38% |
| Cc1cc(NC(=O)NCC(C)O)n(C)n1 (centres undefined) | 5.64% |
| CCc1nccn1C1CCCN(C(=O)c2cnn(C)c2C2CC2)C1 (centres undefined) | -6.51% |
| CCOCC(O)CN1CCN(C(=O)c2cccnc2OC)CC1 (centres undefined) | -0.936% |
| O=C(CN1CCc2cncnc2C1)NCCOc1ccccc1 | -2.33% |
| Cc1nc(N2CCCCC2)ncc1C(=O)N1CC(C)(C)[C@@](C)(O)C1 | -2.05% |
| c1cncc(-c2nccc(CN3CCCC3)n2)c1 | 2.37% |
| O=C(NC1CCCC1)N1CCCC(c2nccn2Cc2ccncc2)C1 (centres undefined) | 8.07% |
| Cc1cc(CN2CCOC(CN(C)c3cccnn3)C2)no1 (centres undefined) | 3.23% |
| Cn1cc(CNCCn2cccn2)c(-c2cccnc2)n1 | -1.66% |

| Compound | Percent Effect |
| --- | --- |
| O=C1NC2(CCN(C(=O)c3ccccc3)CC2)CC1c1cccnc1 (centres undefined) | 9.32% |
| Cc1cnn(CC2CCCN2Cc2coc(-c3ccccc3)n2)c1 (centres undefined) | 6.46% |
| Cc1nc(CN2CCOCC3(CCN(c4cccnc4)CC3)C2)cs1 | -2.34% |
| CNS(=O)(=O)c1ccc(C(=O)N2CCCC2Cc2ccccc2)o1 (centres undefined) | 2.52% |
| CN(CCC(F)(F)F)C(=O)[C@H]1CSCN1C(=O)OC(C)(C)C | 8.03% |
| O=C(CN1CCOC(Cn2cccn2)C1)Nc1nncs1 (centres undefined) | 10.3% |
| CS(=O)(=O)NC1CCCN(C(=O)NCc2cc[nH]n2)C1 (centres undefined) | 5% |
| c1cnc2c(c1)cc(C1CCOCC1)n2CCN1CCOCC1 | 0.79% |
| CN(C)C(=O)COCc1cncc2c1CCN(Cc1nccn1C)C2 | 7.18% |
| CN(C)S(=O)(=O)N1C[C@@H]2CC[C@H](C1)N(Cc1ccc3nsnc3c1)C2 | 3.21% |
| CN(C)C(CNC(=O)c1cccc(-n2cnnn2)c1)c1ccccc1Cl (centres undefined) | -7.64% |
| Cc1cc(C)n(CC2CN(Cc3cscn3)CCO2)n1 (centres undefined) | 2.63% |
| Cc1ccc(NC2CCN(C(=O)c3c(C)noc3C)CC2)nn1 | 7.33% |
| Cc1nc(N2CCOCC2)nc2c1CCN(C(=O)NC1CCCC1)CC2 | -11% |
| CCOc1nnc(CN(C)CC2CCCN2c2cccnn2)s1 (centres undefined) | 3.41% |
| CN1N=C(C(=O)N(Cc2ccco2)C2CC2)CCC1=O | 1.46% |
| COc1cccc(CNC(CN2CCN(C)CC2)c2ccccc2)c1 (centres undefined) | -6.75% |
| Cc1csc2c(=O)n3c(nc12)CCN(C(=O)c1cccnc1)CC3 | 4.94% |
| CC(C)n1ncc2cc(NC(=O)N3CCC(N4CCCC4)C3)cnc21 (centres undefined) | 4.74% |
